From PubChem BioAssay (NCI) come the findings set out here.

The nature of assay [1]: NCI Yeast Anticancer Drug Screen. Data for the rad50 strain (AID 155).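 Note: 0% = growth of vehicle-only cultures of the same strain.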 Particulars: S. cerevisiae rad50 strain growth inhibition, stronger effect = higher value. Summed up:
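A DNA repair-deficient yeast mutant serves as the test organism; compound-induced growth inhibition is calculated against vehicle-treated cells.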

A short description of assay [2]: NCI Yeast Anticancer Drug Screen. Data for the mec2-1 strain (AID 157). The conditions noted are these: S. cerevisiae mec2-1 strain, stronger effect = higher value. An outline of the steps: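 Readout is yeast growth inhibition, normalised to vehicle-treated controls, in the mec2-1 strain exposed to compound.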
Assay [3] in a line: NCI Yeast Anticancer Drug Screen. Data for the sgs1 mgt1 strain (AID 161).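 Note: 0% = growth of cultures given vehicle only.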 The conditions noted are these: S. cerevisiae sgs1 mgt1 strain, stronger effect = higher value. Summed up: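 Compounds are added to genetically altered yeast, and growth is compared with cultures given vehicle alone to give percent inhibition.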
The nature of assay [4]: NCI Yeast Anticancer Drug Screen. Data for the bub3 strain (AID 167). The conditions noted are these: S. cerevisiae bub3 mutant strain, stronger effect = higher value. An outline of the steps: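 Inhibition values come from growth of compound-treated mutant yeast normalised to vehicle-treated controls.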
Assay [5] is described as follows: NCI Yeast Anticancer Drug Screen. Data for the wt2 strain (AID 169).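 Note: 0% = growth of vehicle-treated yeast cultures.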 Particulars: S. cerevisiae wt2 strain growth inhibition, stronger effect = higher value. Summed up:
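Values express reduction in yeast growth under compound treatment, referenced to vehicle-treated cells.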

Assay [6] in a line: NCI Yeast Anticancer Drug Screen. Data for the mlh1 rad18 strain (AID 175). The conditions noted are these: S. cerevisiae mlh1 rad18 strain growth inhibition, stronger effect = higher value. An outline of the steps:
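Test agents were incubated with a yeast strain of defined genotype (DNA damage repair defect). Inhibition of growth was derived by comparison with vehicle-exposed cultures.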

A short description of assay [7]: NCI Yeast Anticancer Drug Screen. Data for the cln2 rad14 strain (AID 165).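 Note: 0% = growth equal to vehicle treated cultures.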 Particulars: S. cerevisiae cln2 rad14 strain, stronger effect = higher value. An outline of the steps: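 Relative to vehicle controls, growth inhibition of compound-treated cln2 rad14 yeast was recorded.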
[8] abbreviates: at 5.0 µM (retest, dose inferred, filed as 0.5).
[9] abbreviates: at 50.0 µM (retest, dose inferred, filed as 5.0).

Values joined by “and” are separate entries in the source; they are usually repeats but may differ in a detail not shown here. Identical values can stand only once. The panel holds about 79,000 compounds, 15% with a hit somewhere; the sample as a whole holds those more often. Unmarked numbers belong to inactive results. Active and inactive are the calls of the source. Cut-off read from the data, not from the text of the source: active = growth inhibition above about 70%; inactive = the rest.

On to `Nc1ccccc1Oc1ccc(Cl)cc1Cl`, for which the growth inhibition was 27% in assay [1] (setting [8]); 48% in assay [1] (setting [9]); 92% (active) in assay [1] (at 50.0 µM); 37% in assay [2] (setting [8]); 61% in assay [2] (setting [9]); 92.7% (active) in assay [2] (at 50.0 µM). The growth inhibition in assay [3] (setting [8]) is -21%; in assay [3] (setting [9]), 98% (active); in assay [3] (at 50.0 µM), 93% (active); in assay [4] (setting [8]), -18%; in assay [4] (setting [9]), 95% (active); in assay [4] (at 50.0 µM), 92.3% (active). Further, the growth inhibition is -3% in assay [5] (at 1.2 µM); -16% in assay [5] (at 3.7 µM); -8% in assay [5] (at 11.0 µM); 95% (active) in assay [5] (at 33.0 µM); 99% (active) in assay [5] (at 100.0 µM); 15% in assay [6] (setting [8]). The growth inhibition was 59% in assay [6] (setting [9]) and 92% (active) in assay [6] (at 50.0 µM).
Regarding `CN(CCN1C(=O)c2cccc3cccc(c23)C1=O)CCN1C(=O)c2cccc3cccc(c23)C1=O`, the growth inhibition is 97% (active) in assay [1] (setting [8]); 96% (active) in assay [1] (setting [9]); 98.5% (active) in assay [1] (at 50.0 µM); 20% in assay [2] (setting [8]); 97% (active) in assay [2] (setting [9]); 98.2% (active) in assay [2] (at 50.0 µM). The growth inhibition in assay [3] (setting [8]) was 69%; in assay [3] (setting [9]), 97% (active); in assay [3] (at 50.0 µM), 97.2% (active); in assay [7] (setting [8]) it was 15%; in assay [7] (setting [9]), 90% (active); in assay [7] (at 50.0 µM), 83.6% (active). The growth inhibition in assay [6] (setting [8]) is 47%; in assay [6] (setting [9]), 97% (active); in assay [6] (at 50.0 µM), 98.1% (active).
Take `CCCCCCC(C(=O)OCC)N1C(=O)c2ccccc2S1(=O)=O` (centres undefined): the growth inhibition in assay [1] (setting [8]) was -3%; in assay [1] (setting [9]), 36%; in assay [1] (at 50.0 µM), 2.55%; in assay [2] (setting [8]), -5%; in assay [2] (setting [9]), 10%; in assay [2] (at 50.0 µM) it was 21.7%. The growth inhibition in assay [3] (setting [8]) was -4%; in assay [3] (setting [9]), 65%; in assay [3] (at 50.0 µM) it was 30.5%; in assay [4] (setting [8]) it was 10%; in assay [4] (setting [9]) it was 55%; in assay [4] (at 50.0 µM), 88.5% (active). For the same compound, the growth inhibition in assay [6] (setting [8]) is 5%; in assay [6] (setting [9]), 36%; in assay [6] (at 50.0 µM) it was 61.9%.
Take `C/C(=N\NC(=S)N1CCN(c2ccccn2)CC1)c1nccs1`: the growth inhibition was 23% in assay [1] (setting [8]); 98% (active) in assay [1] (setting [9]); 86.5% (active) in assay [1] (at 50.0 µM); 43% in assay [3] (setting [8]); 99% (active) in assay [3] (setting [9]); 90.8% (active) in assay [3] (at 50.0 µM). Moreover, the growth inhibition in assay [7] (setting [8]) was 52%; in assay [7] (setting [9]), 98% (active); in assay [7] (at 50.0 µM), 89.5% (active); in assay [4] (setting [8]), 73% (active); in assay [4] (setting [9]) it was 99% (active); in assay [4] (at 50.0 µM), 87.3% (active). Also, the growth inhibition in assay [6] (setting [8]) is 38%; in assay [6] (setting [9]), 99% (active).
`c1ccc(-c2conc2-c2ccccc2)cc1`: the growth inhibition is -22% in assay [1] (setting [8]); 95% (active) in assay [1] (setting [9]); 60.8% in assay [1] (at 50.0 µM); -7% in assay [2] (setting [8]); 91% (active) in assay [2] (setting [9]); 19.1% in assay [2] (at 50.0 µM). In addition, the growth inhibition in assay [3] (setting [8]) was 9%; in assay [3] (setting [9]), 90% (active); in assay [3] (at 50.0 µM) it was 31.4%; in assay [7] (setting [8]) it was -32%; in assay [7] (setting [9]), 68%; in assay [7] (at 50.0 µM) it was -2.5%. Moreover, the growth inhibition in assay [6] (setting [8]) was -10%; in assay [6] (setting [9]) it was 95% (active); in assay [6] (at 50.0 µM), 71.3% (active).
For `C=CCN(CC=C)C(CC(=O)C(C)(C)C)=NCC`, the growth inhibition is 0% in assay [1] (setting [8]); -6% in assay [1] (setting [9]); -14.9% in assay [1] (at 50.0 µM); -7% in assay [2] (setting [8]); 6% in assay [2] (setting [9]); -7.85% in assay [2] (at 50.0 µM). Moreover, the growth inhibition in assay [3] (setting [8]) was 0%; in assay [3] (setting [9]), -6%; in assay [3] (at 50.0 µM), -5.85%; in assay [4] (setting [8]), -3%; in assay [4] (setting [9]) it was 3%; in assay [4] (at 50.0 µM) it was -3.75%. Moreover, the growth inhibition in assay [6] (setting [8]) was -11%; in assay [6] (setting [9]), 1%; in assay [6] (at 50.0 µM), -22.6%.
As for `CC[N](CC)[Ge]([CH2]C)[CH2]C.C[CH2][Ge]([CH2]C)[CH2]C`, the growth inhibition is 40% in assay [1] (setting [8]); 99% (active) in assay [1] (setting [9]); 87% (active) in assay [1] (at 50.0 µM); 19% in assay [2] (setting [8]); 100% (active) in assay [2] (setting [9]); 90.3% (active) in assay [2] (at 50.0 µM). Besides, the growth inhibition in assay [3] (setting [8]) was 32%; in assay [3] (setting [9]), 99% (active); in assay [3] (at 50.0 µM) it was 90% (active); in assay [7] (setting [8]) it was 54%; in assay [7] (setting [9]), 98% (active); in assay [7] (at 50.0 µM) it was 92.5% (active). Further, the growth inhibition in assay [6] (setting [8]) was 37%; in assay [6] (setting [9]) it was 99% (active); in assay [6] (at 50.0 µM), 92.3% (active).
As for `O=C(Nc1ccc(C(=O)O)c(O)c1)c1ccccc1`, the growth inhibition in assay [1] (setting [8]) was -2%; in assay [1] (setting [9]), 40%; in assay [1] (at 50.0 µM), 1.35% and -5.6%; in assay [3] (setting [8]), 0%; in assay [3] (setting [9]), 0%; in assay [3] (at 50.0 µM), -20% and 3.05%. The growth inhibition in assay [7] (setting [8]) was -4%; in assay [7] (setting [9]), -5%; in assay [7] (at 50.0 µM) it was -26.9% and 14.5%; in assay [4] (setting [8]) it was 1%; in assay [4] (setting [9]), 6%; in assay [4] (at 50.0 µM), 15.7% and 12.3%. Also, the growth inhibition in assay [6] (setting [8]) is -3%; in assay [6] (setting [9]) it was 6%; in assay [6] (at 50.0 µM), 8.1% and -3.2%.
